Laboratory results published in the supplement of paper PMC10849652.
The full data set covers some 8,800 targets. This sample favours those with a hit. About 0.5% of all pairs of compound and target were hits.

What was measured:
Experiment in all cases: log2 fold change, soluble protein after heating vs DMSO (PISA); higher = thermal stabilisation; K562 lysate, 10 uM; active = over 0.2 and 3.5 SD of the protein, either way, in both replicates (recomputed)
[1] = compound: C1=CC=C(C=C1)[C@H](COC2=CC3=C(C=C2)NC(=O)N3)NC(=O)C4=CC=CN(C4=O)CC5=CC(=C(C=C5)F)F
How it was run: (§1)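 Following dounce homogenisation of K562 pellets in PBS pH 7.4 with 1 mM MgCl2, crude extract at 1 mg/mL protein was incubated for 30 min with 10 μM compound. Aliquots were then heated for 3 min over 48°C-58°C and pooled, NP-40 was added to 0.5% at 4°C, and soluble protein was recovered as the supernatant at 21,000xg for 90 min. Channel-sum-equalised TMTpro 16plex LC-MS/MS quantified this protein. Each value, from duplicates, is a log-two fold change in thermal stability relative to solvent controls.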

[2] = compound: CC1=C(SC2=C1C(=N[C@H](C3=NN=C(N32)C)CC(=O)N)C4=CC=C(C=C4)Cl)C
How it was run: as §1

[3] = compound: CC1=C2C(=CC=C1)N=C(N(C2=O)C3=CC=CC=C3C)CN4C=NC5=C(N=CN=C54)N
How it was run: as §1

[4] = compound: Cc1sc2c(c1C)C(c1ccc(Cl)cc1)=N[C@@H](CC(=O)OC(C)(C)C)c1nnc(C)n1-2
How it was run: as §1

[5] = compound: c1ccc([C@@H]2C[C@H]2NC2CCNCC2)cc1
How it was run: as §1

Measured: log2 fold change

SSU72 (UniProt Q9NP77)
inactive: [1] 0.014 | [2] 0.017 | [3] 0.078 | [4] 0.004 | [5] -0.17

SNW1 (UniProt Q13573)
inactive: [1] 0.018 | [2] -0.002 | [3] -0.009 | [4] 0.022 | [5] 0.048

SYNRG (UniProt Q9UMZ2)
inactive: [1] -0.033 | [2] 0.05 | [3] 0 | [4] 0.005 | [5] 0.032

SUZ12 (UniProt Q15022)
inactive: [1] -0.011 | [2] 0.042 | [3] -0.008 | [4] -0.047 | [5] -0.039

SLC20A1 (UniProt Q8WUM9)
UniProt Q8WUM9, sequence (Q8WUM9 whole entry, looked up): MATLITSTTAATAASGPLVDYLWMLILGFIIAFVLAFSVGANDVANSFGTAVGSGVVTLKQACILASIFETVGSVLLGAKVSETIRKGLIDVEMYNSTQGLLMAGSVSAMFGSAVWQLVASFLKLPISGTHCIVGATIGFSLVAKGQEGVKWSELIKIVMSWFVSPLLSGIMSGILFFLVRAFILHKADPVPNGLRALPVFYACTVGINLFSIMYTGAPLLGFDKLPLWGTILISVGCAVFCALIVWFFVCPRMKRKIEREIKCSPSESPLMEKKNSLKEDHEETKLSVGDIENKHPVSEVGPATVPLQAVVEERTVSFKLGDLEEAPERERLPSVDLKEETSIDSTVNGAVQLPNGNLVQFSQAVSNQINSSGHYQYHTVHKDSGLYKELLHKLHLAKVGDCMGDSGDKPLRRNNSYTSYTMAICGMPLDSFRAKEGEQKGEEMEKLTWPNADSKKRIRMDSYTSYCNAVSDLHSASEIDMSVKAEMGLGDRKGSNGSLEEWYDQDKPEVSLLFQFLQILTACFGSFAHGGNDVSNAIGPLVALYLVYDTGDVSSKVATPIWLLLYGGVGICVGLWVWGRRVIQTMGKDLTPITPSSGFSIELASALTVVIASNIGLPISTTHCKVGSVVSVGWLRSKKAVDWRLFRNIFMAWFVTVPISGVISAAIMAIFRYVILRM
inactive: [1] 0.071 | [2] -0.048 | [3] 0.007 | [4] -0.046 | [5] 0.024

SNRPD2 (UniProt P62316)
inactive: [1] 0.039 | [2] -0.021 | [3] 0.028 | [4] -0.009 | [5] -0.068

SLC26A6 (UniProt Q9BXS9)
inactive: [1] -0.053 | [2] 0.067 | [3] 0.011 | [4] -0.556 | [5] -0.096

SLC25A44 (UniProt Q96H78)
UniProt Q96H78, sequence (Q96H78 whole entry, looked up): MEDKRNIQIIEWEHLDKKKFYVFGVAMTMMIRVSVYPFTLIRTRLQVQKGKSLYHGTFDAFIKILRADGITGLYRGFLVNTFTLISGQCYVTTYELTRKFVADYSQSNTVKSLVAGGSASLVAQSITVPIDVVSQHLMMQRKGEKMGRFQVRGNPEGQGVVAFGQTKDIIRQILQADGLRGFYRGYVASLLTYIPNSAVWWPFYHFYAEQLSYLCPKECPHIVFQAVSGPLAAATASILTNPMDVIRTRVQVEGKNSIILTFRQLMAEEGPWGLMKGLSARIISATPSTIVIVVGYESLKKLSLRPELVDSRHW
inactive: [1] 0.042 | [2] -0.044 | [3] -0.014 | [4] -0.004 | [5] -0.17

SRM (UniProt P19623)
inactive: [1] -0.007 | [2] 0.029 | [3] 0.001 | [4] 0.009 | [5] 0.039

SPATA5 (UniProt Q8NB90)
inactive: [1] -0.024 | [2] -0.005 | [3] 0.026 | [4] 0.008 | [5] 0.02

SMG7 (UniProt Q92540)
inactive: [1] 0.008 | [2] 0.019 | [3] 0.147 | [4] -0.014 | [5] 0.029

SMTN isoform 6 (UniProt P53814)
inactive: [1] 0.053 | [2] -0.011 | [3] -0.01 | [4] 0.01 | [5] 0.081

SLC38A1 (UniProt Q9H2H9)
UniProt Q9H2H9, sequence (Q9H2H9 whole entry, looked up): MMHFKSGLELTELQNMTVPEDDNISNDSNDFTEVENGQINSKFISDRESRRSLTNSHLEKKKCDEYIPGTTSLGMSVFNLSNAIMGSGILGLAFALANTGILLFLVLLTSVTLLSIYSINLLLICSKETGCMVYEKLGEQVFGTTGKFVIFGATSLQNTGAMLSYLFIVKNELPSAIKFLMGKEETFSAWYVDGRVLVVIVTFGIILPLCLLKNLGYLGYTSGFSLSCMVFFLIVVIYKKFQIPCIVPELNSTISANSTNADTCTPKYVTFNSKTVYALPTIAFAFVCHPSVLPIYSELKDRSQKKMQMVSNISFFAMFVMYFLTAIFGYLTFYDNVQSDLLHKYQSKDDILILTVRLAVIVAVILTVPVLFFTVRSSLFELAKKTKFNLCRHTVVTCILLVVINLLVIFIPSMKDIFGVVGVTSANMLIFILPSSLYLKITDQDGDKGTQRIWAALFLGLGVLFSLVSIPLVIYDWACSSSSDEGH
inactive: [1] 0.055 | [2] -0.116 | [3] 0.06 | [4] -0.116 | [5] -0.128

STK4 (UniProt Q13043)
inactive: [1] -0.031 | [2] -0.098 | [3] -0.05 | [4] -0.029 | [5] -0.124

SPR (UniProt P35270)
UniProt P35270, sequence (P35270 whole entry, looked up): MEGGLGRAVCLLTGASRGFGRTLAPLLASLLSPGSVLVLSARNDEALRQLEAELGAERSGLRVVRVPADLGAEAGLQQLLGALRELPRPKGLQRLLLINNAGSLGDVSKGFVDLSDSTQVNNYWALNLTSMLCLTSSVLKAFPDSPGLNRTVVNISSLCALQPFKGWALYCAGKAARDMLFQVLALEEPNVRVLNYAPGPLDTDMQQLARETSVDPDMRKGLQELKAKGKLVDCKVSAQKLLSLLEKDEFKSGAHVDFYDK
inactive: [1] 0.113 | [2] -0.031 | [3] -0.027 | [4] -0.034 | [5] -0.067

TAF9 (UniProt Q16594)
UniProt Q16594, sequence (Q16594 whole entry, looked up): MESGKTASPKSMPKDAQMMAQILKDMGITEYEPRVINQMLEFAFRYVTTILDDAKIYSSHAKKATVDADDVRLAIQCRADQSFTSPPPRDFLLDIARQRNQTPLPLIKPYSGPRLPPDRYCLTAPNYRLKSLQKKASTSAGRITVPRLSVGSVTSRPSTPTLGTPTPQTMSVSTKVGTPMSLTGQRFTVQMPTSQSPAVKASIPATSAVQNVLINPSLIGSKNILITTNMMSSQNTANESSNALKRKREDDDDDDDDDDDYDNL
inactive: [1] 0.04 | [2] -0.004 | [3] 0.05 | [4] 0.019 | [5] 0.021

SPHK1 isoform 2 (UniProt Q9NYA1)
inactive: [1] -0.014 | [2] -0.034 | [3] -0.038 | [4] -0.003 | [5] 0.092

SMIM12 (UniProt Q96EX1)
UniProt Q96EX1, sequence (Q96EX1 whole entry, looked up): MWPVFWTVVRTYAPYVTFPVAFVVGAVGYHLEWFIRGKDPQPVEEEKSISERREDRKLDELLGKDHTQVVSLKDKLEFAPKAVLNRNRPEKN
inactive: [1] -0.026 | [2] -0.006 | [3] 0.004 | [4] 0.105 | [5] 0.153

SMAD2 (UniProt Q15796)
inactive: [1] -0.006 | [2] 0.024 | [3] -0.104 | [4] 0.023 | [5] 0

SYF2 (UniProt O95926)
inactive: [1] 0.021 | [2] -0.102 | [3] 0.001 | [4] 0.015 | [5] -0.024

SMG1 (UniProt Q96Q15)
inactive: [1] -0.05 | [2] -0.012 | [3] 0.018 | [4] 0.034 | [5] 0.046

SRSF2 (UniProt Q01130)
inactive: [1] 0.023 | [2] -0.011 | [3] 0 | [4] -0.058 | [5] -0.129

TARBP2 (UniProt Q15633)
UniProt Q15633, sequence (Q15633 whole entry, looked up): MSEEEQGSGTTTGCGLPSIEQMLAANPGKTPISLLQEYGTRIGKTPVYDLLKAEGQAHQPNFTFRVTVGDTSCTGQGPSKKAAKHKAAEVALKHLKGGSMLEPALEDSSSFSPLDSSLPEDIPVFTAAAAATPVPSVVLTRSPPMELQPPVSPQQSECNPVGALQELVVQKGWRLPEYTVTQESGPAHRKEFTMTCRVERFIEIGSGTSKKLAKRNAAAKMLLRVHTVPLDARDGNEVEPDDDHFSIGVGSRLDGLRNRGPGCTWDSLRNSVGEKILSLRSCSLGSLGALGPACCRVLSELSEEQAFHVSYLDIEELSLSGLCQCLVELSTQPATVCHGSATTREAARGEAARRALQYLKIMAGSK
inactive: [1] 0.001 | [2] -0.003 | [3] -0.003 | [4] -0.019 | [5] 0.051

STIM1 (UniProt Q13586)
UniProt Q13586, sequence (Q13586 whole entry, looked up): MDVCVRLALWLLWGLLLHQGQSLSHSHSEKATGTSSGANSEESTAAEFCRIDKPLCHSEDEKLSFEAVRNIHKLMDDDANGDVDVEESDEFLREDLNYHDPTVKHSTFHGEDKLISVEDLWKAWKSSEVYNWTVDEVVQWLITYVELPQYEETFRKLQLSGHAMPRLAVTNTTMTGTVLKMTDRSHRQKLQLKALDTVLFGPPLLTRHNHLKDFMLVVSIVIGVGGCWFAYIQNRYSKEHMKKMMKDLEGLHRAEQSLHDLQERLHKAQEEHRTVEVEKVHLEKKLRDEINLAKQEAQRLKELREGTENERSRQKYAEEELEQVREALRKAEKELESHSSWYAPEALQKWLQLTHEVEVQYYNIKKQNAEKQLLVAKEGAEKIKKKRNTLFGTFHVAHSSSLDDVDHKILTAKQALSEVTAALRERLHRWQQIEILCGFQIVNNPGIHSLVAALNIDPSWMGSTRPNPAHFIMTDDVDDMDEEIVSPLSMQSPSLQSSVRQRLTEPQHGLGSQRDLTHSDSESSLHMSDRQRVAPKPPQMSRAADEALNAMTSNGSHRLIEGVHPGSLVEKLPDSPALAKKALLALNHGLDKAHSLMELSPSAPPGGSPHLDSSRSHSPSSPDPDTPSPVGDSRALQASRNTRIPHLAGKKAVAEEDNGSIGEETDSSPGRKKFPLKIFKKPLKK
inactive: [1] -0.048 | [2] -0.008 | [3] 0.049 | [4] 0.028 | [5] 0.048

SLC29A2 (UniProt Q14542)
inactive: [1] 0.106 | [2] 0.001 | [3] 0.044 | [4] -0.116 | [5] -0.233

TANGO6 (UniProt Q9C0B7)
inactive: [1] 0.05 | [2] -0.021 | [3] -0.036 | [4] 0.043 | [5] -0.009

SLC25A32 (UniProt Q9H2D1)
inactive: [1] 0.032 | [2] 0.014 | [3] 0.016 | [4] -0.053 | [5] -0.06

SPC25 (UniProt Q9HBM1)
inactive: [1] 0.055 | [2] 0.044 | [3] 0.029 | [4] 0.022 | [5] 0.039

SLC27A2 (UniProt O14975)
inactive: [1] 0.198 | [2] -0.064 | [3] -0.043 | [4] -0.063 | [5] -0.05

TARBP1 (UniProt Q13395)
inactive: [1] -0.108 | [2] -0.025 | [3] 0.112 | [4] 0.016 | [5] 0.053

SLC25A25 isoform 3 (UniProt Q6KCM7)
UniProt Q6KCM7, sequence (Q6KCM7 whole entry, looked up): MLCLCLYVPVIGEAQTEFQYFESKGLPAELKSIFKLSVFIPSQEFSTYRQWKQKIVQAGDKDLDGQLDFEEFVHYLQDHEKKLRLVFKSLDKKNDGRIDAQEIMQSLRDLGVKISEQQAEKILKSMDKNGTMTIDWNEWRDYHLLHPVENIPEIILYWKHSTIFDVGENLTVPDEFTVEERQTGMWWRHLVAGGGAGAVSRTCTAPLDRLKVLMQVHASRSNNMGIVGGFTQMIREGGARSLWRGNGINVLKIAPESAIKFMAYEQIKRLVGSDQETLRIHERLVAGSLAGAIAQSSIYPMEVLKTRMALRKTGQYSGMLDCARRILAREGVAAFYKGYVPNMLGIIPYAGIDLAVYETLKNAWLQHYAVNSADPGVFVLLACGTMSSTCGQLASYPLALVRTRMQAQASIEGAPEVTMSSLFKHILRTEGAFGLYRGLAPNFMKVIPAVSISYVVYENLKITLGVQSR
inactive: [1] 0.064 | [2] -0.027 | [3] 0.013 | [4] 0.034 | [5] 0.023

SHKBP1 (UniProt Q8TBC3)
inactive: [1] 0.016 | [2] 0.02 | [3] 0.077 | [4] -0.027 | [5] 0.007

SMC6 (UniProt Q96SB8)
inactive: [1] -0.049 | [2] 0.006 | [3] 0.014 | [4] -0.036 | [5] -0.047

TAPT1 (UniProt Q6NXT6)
inactive: [1] -0.004 | [2] -0.023 | [3] 0.092 | [4] -0.07 | [5] -0.128

SMAD9 (UniProt O15198)
UniProt O15198, sequence (O15198 whole entry, looked up): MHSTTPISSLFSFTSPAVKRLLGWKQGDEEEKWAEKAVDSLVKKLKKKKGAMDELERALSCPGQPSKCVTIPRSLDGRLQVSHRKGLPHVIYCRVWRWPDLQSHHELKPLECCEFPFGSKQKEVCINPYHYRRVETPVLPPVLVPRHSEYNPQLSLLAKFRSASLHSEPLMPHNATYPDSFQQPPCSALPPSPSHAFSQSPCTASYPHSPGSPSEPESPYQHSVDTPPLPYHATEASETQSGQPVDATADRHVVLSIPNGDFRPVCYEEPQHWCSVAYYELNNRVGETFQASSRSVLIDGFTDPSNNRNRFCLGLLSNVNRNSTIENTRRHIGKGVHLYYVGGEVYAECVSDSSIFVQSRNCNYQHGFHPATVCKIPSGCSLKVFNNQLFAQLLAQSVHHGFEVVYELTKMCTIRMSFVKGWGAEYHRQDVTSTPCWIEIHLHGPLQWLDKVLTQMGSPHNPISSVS
inactive: [1] 0.102 | [2] -0.074 | [3] 0.058 | [4] -0.099 | [5] 0.042

STK3 isoform 2 (UniProt Q13188)
inactive: [1] -0.031 | [2] -0.042 | [3] -0.108 | [4] 0.01 | [5] -0.073

SVIP (UniProt Q8NHG7)
inactive: [1] 0.02 | [2] -0.048 | [3] -0.052 | [4] -0.069 | [5] -0.028

SNRNP40 (UniProt Q96DI7)
inactive: [1] 0.023 | [2] -0.03 | [3] 0.012 | [4] 0 | [5] -0.002

SRSF7 (UniProt Q16629)
inactive: [1] -0.005 | [2] 0.023 | [3] 0.04 | [4] 0.025 | [5] -0.045

SH3BP2 isoform 4 (UniProt P78314)
inactive: [1] -0.05 | [2] 0.211 | [3] -0.124 | [4] 0.035 | [5] -0.021

STAT2 (UniProt P52630)
inactive: [1] -0.033 | [2] 0.005 | [3] 0.043 | [4] 0.033 | [5] 0.017

SPATA5L1 (UniProt Q9BVQ7)
inactive: [1] -0.019 | [2] 0.036 | [3] 0.006 | [4] -0.007 | [5] -0.039

SLC11A2 isoform 3 (UniProt P49281)
inactive: [1] -0.081 | [2] -0.017 | [3] 0.016 | [4] -0.01 | [5] 0.003

SNX6, A0A0A0MRI2
inactive: [1] 0.014 | [2] 0.006 | [3] 0.016 | [4] 0.017 | [5] 0.115

STK11IP (UniProt Q8N1F8)
inactive: [1] 0.002 | [2] 0.072 | [3] 0.019 | [4] 0.019 | [5] 0.015

SPATS2 (UniProt Q86XZ4)
inactive: [1] 0.042 | [2] -0.035 | [3] 0.061 | [4] -0.014 | [5] -0.07

STAU1 (UniProt O95793)
inactive: [1] -0.023 | [2] -0.021 | [3] 0.012 | [4] 0.059 | [5] 0.09

SSNA1 (UniProt O43805)
inactive: [1] 0.034 | [2] -0.038 | [3] 0.009 | [4] -0.129 | [5] -0.075

TANK (UniProt Q92844)
UniProt Q92844, sequence (Q92844 whole entry, looked up): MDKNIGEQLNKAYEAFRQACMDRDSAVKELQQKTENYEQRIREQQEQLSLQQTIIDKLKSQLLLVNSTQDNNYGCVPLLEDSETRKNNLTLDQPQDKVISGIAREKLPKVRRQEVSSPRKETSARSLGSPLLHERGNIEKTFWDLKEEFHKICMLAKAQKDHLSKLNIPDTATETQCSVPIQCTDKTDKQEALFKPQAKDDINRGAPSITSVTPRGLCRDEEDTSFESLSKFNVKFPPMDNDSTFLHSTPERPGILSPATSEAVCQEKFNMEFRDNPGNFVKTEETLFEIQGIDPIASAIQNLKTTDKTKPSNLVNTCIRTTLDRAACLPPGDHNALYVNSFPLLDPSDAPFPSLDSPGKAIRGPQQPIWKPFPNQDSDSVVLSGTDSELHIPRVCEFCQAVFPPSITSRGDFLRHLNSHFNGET
inactive: [1] 0.04 | [2] -0.088 | [3] -0.023 | [4] -0.079 | [5] -0.025

SYPL1 (UniProt Q16563)
inactive: [1] -0.075 | [2] 0.003 | [3] -0.01 | [4] -0.041 | [5] -0.123

SKA3 (UniProt Q8IX90)
inactive: [1] -0.008 | [2] -0.002 | [3] -0.009 | [4] -0.016 | [5] -0.02

TARDBP (UniProt Q13148)
UniProt Q13148, sequence (Q13148 whole entry, looked up): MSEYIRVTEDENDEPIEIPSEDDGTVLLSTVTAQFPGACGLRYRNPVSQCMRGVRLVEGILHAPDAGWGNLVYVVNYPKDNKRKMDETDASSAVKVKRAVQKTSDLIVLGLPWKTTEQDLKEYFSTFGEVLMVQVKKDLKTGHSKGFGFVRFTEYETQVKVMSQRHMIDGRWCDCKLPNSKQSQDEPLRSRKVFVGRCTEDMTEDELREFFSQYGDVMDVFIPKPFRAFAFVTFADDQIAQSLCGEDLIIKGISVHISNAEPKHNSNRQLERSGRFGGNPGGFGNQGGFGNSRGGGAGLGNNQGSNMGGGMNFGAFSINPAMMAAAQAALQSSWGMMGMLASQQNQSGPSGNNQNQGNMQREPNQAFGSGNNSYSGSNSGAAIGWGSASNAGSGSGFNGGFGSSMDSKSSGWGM
inactive: [1] -0.094 | [2] -0.012 | [3] 0.067 | [4] -0.145 | [5] -0.041

SPNS1 (UniProt Q9H2V7)
inactive: [1] 0.05 | [2] 0.017 | [3] 0.023 | [4] -0.076 | [5] -0.019
